From PubChem
The list is not random: actives were taken first. Their share in the collection is about 3%.
Mcl1 Bid PPI = disrupts binding of human Mcl-1 to Bid peptide; Q07820; TR-FRET Mcl-1/Bid-Dy647 peptide binding, 1536-well; inhibition, % at 21.7 µM; hit rate 0.97% among 220,000;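 active means compounds that cut the binding signal by more than half at the single screening dose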;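 further: His-tagged Mcl-1 with europium anti-His antibody binding Bid BH3 peptide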
Target sequence (Q07820 whole entry, looked up): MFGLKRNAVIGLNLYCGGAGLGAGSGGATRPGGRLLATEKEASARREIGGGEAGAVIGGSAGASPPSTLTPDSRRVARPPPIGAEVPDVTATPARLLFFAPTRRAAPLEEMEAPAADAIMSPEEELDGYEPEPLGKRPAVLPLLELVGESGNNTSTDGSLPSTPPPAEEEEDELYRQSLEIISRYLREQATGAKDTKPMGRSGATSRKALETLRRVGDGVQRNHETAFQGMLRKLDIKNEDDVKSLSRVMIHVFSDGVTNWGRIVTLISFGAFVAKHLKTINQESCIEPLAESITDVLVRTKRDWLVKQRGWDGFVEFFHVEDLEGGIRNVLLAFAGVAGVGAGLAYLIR
Bim-Mcl-1 = inhibitors of Bim-Mcl-1 interaction, human | hit rate 0.1% among 190,000 | Q07820 | Bead-based flow cytometry, Bim peptide-Mcl-1 binding | AID 1009 | inhibition, % at 10 µM; in the data active means inhibition above about 40%
14-3-3 Bad PPI = disrupts binding of bovine 14-3-3 zeta to phospho-Bad peptide; P63103; TR-FRET 14-3-3zeta/Dy647-pBad peptide displacement, 1 h; inhibition, % at 21.7 µM; hit rate 0.71% among 220,000; AID 781;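 active means inhibition above about 70%, limit read from the data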
Target sequence (P63103 whole entry, looked up): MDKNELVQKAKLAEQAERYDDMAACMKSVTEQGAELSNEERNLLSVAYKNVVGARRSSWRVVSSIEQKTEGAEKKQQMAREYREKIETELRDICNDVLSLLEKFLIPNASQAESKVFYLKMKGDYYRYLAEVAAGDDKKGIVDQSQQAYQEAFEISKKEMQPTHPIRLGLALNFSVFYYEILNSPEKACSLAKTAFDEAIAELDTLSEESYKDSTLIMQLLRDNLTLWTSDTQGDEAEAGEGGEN
Arbovirus inh = arbovirus infection inhibition; arbovirus infection cell-based antiviral screen; inhibition, % at 10 µM; hit rate 0.37% among 200,000; in the data active means inhibition above about 30%
Mcl1-Noxa inh = Mcl-1/Noxa interaction inhibition; inhibition, % at 21.7 µM; AID 1022; TR-FRET Mcl-1/Noxa peptide binding, 2 h; Q07820; hit rate 1.5% among 220,000;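 active means compounds that cut the protein-peptide binding signal by more than 50% relative to plate controls in a single-dose test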;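 further: His-tagged Mcl-1 with rhodamine Noxa BH3 peptide and terbium anti-His antibody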
Hits are given with their value; - = inactive; . = not tested or not shown; [ ] = another dose, or the depositor's remark.

SMILES	Mcl1 Bid PPI	Bim-Mcl-1	14-3-3 Bad PPI	Arbovirus inh	Mcl1-Noxa inh
COc1ccc(COC(=O)NNC(=O)c2ccccc2Cl)cc1	-	47.0	-	-	-
Cc1cc(-c2csc(N)n2)c(C)n1CCc1ccccc1	-	-	-	-	-
COC(=O)c1sccc1NC(=O)CSc1ccccc1NS(=O)(=O)c1ccc(Br)cc1	-	-	-	32	-
CCN1C(=O)/C(=C\N(C)C)S/C1=N\S(=O)(=O)c1ccccc1	-	-	91.8	-	-
Cc1ccccc1N1CCN(Cc2c[nH]c3ccccc23)CC1	-	-	71	-	-
O=C(O)c1ccc(-c2cccc([N+](=O)[O-])c2)o1	-	.	-	.	-
CCCCCc1nnc(NC(=O)C2COc3ccccc3O2)s1 (centres undefined)	-	-	-	45.8	-
Cn1c(=O)c2c(nc(NCc3ccc4c(c3)OCO4)n2Cc2ccccc2Cl)n(C)c1=O	-	-	-	-	-
Cc1cccc(NC(=S)NC(=O)c2ccco2)n1	-	-	-	-	-
COC(=O)c1ccc2nc(Nc3nc4ccc(F)cc4s3)sc2c1	81	-	77	-	95
CCOC(=O)C1CCN(c2nc(C)nc3c2oc2ccccc23)CC1	-	-	-	-	-
CC(NC(=O)c1ccco1)c1cccc2ccccc12 (centres undefined)	-	-	-	-	-
COc1ccc(-c2n[nH]c(C)c2-c2cnn(-c3ccccc3)c2)c(O)c1	-	-	-	38.2	-
Cc1ccc(-c2nn3c(C)nnc3s2)cc1NC(=O)c1ccc(-c2ccc(Cl)cc2Cl)o1	-	-	85.5[fluorescence artefact?]	-	-
O=C1c2cccc3cccc(c23)C(=O)N1c1ccc2ncccc2c1	-	-	74	-	-
N=C1CCC(=N)c2c1c(O)c1ccccc1c2O	-	.	-	.	76
OC(CN1CCN(c2ccccc2)CC1)c1c[nH]c2ccccc12 (centres undefined)	-	-	-	-	-
CC(C)(C)c1ccc(C2CC2C(=O)N/N=C\c2cc3ccccc3nc2Cl)cc1 (centres undefined)	-	-	84[fluorescence artefact?]	-	-
COC(=O)c1ccc(COC(=O)CCS(=O)(=O)c2ccc(C)cc2)cc1	-	-	-	-	-
CC(C)NC(=O)c1onc(CSc2cccc(Cl)c2)c1C(=O)O	-	-	-	-	-
CCOC(=O)c1c(/N=C/C2=C(O)CC(C)(C)CC2=O)sc2c1CCCC2	-	.	-	.	-
CC(=O)Nc1ccc(S(=O)(=O)Nc2nc3ccccc3nc2Nc2ccc3ccccc3c2)cc1	-	-	-	-	-
CC1CC(=O)Nc2ccccc2N1C(=O)CN1CCN(c2ccccc2)CC1 (centres undefined)	-	-	-	-	-
CCN(CC)S(=O)(=O)c1ccc(C(=O)OCn2nnc3ccccc3c2=O)cc1	-	-	-	-	-
O=c1c(-c2c(O)cc(O)c3c(=O)cc(-c4ccc(O)cc4)oc23)c(-c2ccc(O)cc2)oc2cc(O)cc(O)c12	-	.	-	.	103
SMILES	Mcl1 Bid PPI	Bim-Mcl-1	14-3-3 Bad PPI	Arbovirus inh	Mcl1-Noxa inh
O=C(Nc1ccc(F)cc1)N1CCCN(c2ccc(C(F)(F)F)cn2)CC1	82.6	.	-	.	-
COc1cc(-c2nnc(-c3ccc(N4CCOCC4)cc3)o2)cc(OC)c1OC	.	-	.	48	.
CSc1ccccc1NC(=O)CNCCCN1CCOCC1	89	.	-	.	-
O=C1c2ccccc2C(=O)N1CCCCN(C(=O)c1cccc([N+](=O)[O-])c1)c1ccc(Cl)cc1	54	-	-	-	-
O=C(O)c1cnn2c(C(F)(F)F)cc(-c3ccco3)nc12	79	-	-	-	-
Cc1cccc(N2CCN(C(=S)c3ccccc3)CC2)c1	-	-	-	-	-
CCOC(=O)N1C2=NC(C(=O)OC)=C(C(=O)OC)[C@@H]3N(C)c4ccccc4[C@]23C[C@H]1C(=O)OC	-	.	-	.	-
CN(C)c1ccc(NC(=O)COC(=O)c2cc(Cl)ccc2[N+](=O)[O-])cc1	-	-	-	-	54
CCNc1nc(C23CC4CC(CC(C4)C2)C3)cs1	-	-	-	-	-
CCN(CC)C(=O)CSc1nnc2nnc3cc(OC)ccc3n12	-	.	-	.	-
Cc1ccc(NC(=S)N2CCC(N(C)CC3CCCO3)CC2)c(C)c1 (centres undefined)	-	-	-	-	-
CNC(=O)/C=C1\NC(C)(C)Cc2ccccc21	-	-	-	-	-
CCOC(=O)c1c(NC(=O)CN(C)C)sc(C(=O)N(CC)CC)c1C	70.3	-	-	-	-
COc1ccc(-c2cc(C(=O)NCC3CCCO3)c3cc(C)ccc3n2)cc1 (centres undefined)	-	-	77	-	-
C#CCOCCOCCOCCNc1nc(N2CCN(C(=O)[C@H](CCCCN)n3cc([C@@H](N)CO)nn3)CC2)nc(N2CCN(C(=O)[C@H](Cc3cc4ccccc4[nH]3)n3cc([C@@H](N)CC(C)C)nn3)CC2)n1	54	-	-	-	-
COc1ccc(Nc2ncnc3c2cnn3Cc2ccccc2)cc1	.	.	.	-	.
CCCN1C(=O)/C(=C/c2nc3ccccc3c(=O)[nH]2)c2ccccc21	-	-	-	-	-
O=C(O)C(O)Cc1c[nH]c2ccccc12 (centres undefined)	-	-	-	-	-
Cc1cccc(NC2=C(NC(=O)c3ccccc3)C(=O)c3ccccc3C2=O)c1	-	-	-	-	94
CCN1CCN(Cc2ccc(NC(=O)c3ccc(C)c(NC(=O)C4=NN(c5ccccc5)C(=O)C4)c3)cc2C(F)(F)F)CC1	-	.	-	.	63.2
CCn1c2ccccc2c2cc(NC(=O)COc3ccccc3)ccc21	-	-	-	-	-
C=CCN1C(=O)C(CC(=O)Nc2ccccc2)S/C1=N/c1nccs1 (centres undefined)	-	.	-	.	-
Cc1ccc(/C=N/NC(=O)CNC(=O)Cc2ccccc2)o1	-	-	-	-	-
COc1ccc(C2C=C(c3ccc(F)cc3)NC(=S)N2)cc1OC (centres undefined)	-	-	-	-	-
O=[N+]([O-])c1cccc(N=Cc2sc3ccccc3c2O)c1	-	-	84.5	-	59.1
C#CCOCCOCCOCCNc1nc(N2CCN(C(=O)[C@H]([C@@H](C)CC)n3cc([C@@H](N)CO)nn3)CC2)nc(N2CCN(C(=O)[C@H](Cc3ccc(O)cc3)n3cc([C@@H](N)CC(C)C)nn3)CC2)n1	63.4	-	-	-	-
CC(=O)N1c2ccccc2Nc2ccccc21	-	-	-	-	-
O=[N+]([O-])c1cc(S(=O)(=O)N2CCCCC2)ccc1NCCCN1CCOCC1	-	-	-	-	53.6
COc1ccc(N2CCN(C(CNC(=O)C(=O)NCc3ccc4c(c3)OCO4)c3ccco3)CC2)cc1 (centres undefined)	-	-	-	-	-
COc1cc(NC(=O)C2CCN(S(=O)(=O)c3cccc4nonc34)CC2)cc(OC)c1	81.1	-	-	-	-
